# Screening data: PubChem, The Scripps Research Institute Molecular Screening Center
# Most compounds without a hit are left out; they make up all but 3.5% or so of the library.
# TEAD-YAP inh: TEAD-YAP interaction inhibition; AID 1259422; 640,000 tested, 1.4% active; HEK-TIYL cells, TEAD-Gal4/YAP UAS-luciferase luminescence; inhibition, % at 9.12 µM; in the data active means inhibition above about 32%;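 further: 0% = median of test compound wells and 100% = reference inhibitor wells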
# FBW7 act: activators of human E3 ligase FBW7. AlphaScreen FBW7–phospho-cyclin E peptide binding, activator screen. normalized activity (activation), % at 26.1 µM. 650,000 tested, 0.13% active; in the data active means normalized activity above about 1.9%;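 further: purified mutant Fbw7 with reduced substrate affinity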
# GPR151 activ: human GPR151 activation | Q8TDV0 | PathHunter beta-arrestin GPR151 cells, luminescence | activation, % at 11.2 µM | 650,000 tested, 1% active | AID 1508602; in the data active means activation above about 4.9%;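 further: 0% = median of compound wells and 100% = cells with positive control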
# Target sequence (Q8TDV0 whole entry, looked up): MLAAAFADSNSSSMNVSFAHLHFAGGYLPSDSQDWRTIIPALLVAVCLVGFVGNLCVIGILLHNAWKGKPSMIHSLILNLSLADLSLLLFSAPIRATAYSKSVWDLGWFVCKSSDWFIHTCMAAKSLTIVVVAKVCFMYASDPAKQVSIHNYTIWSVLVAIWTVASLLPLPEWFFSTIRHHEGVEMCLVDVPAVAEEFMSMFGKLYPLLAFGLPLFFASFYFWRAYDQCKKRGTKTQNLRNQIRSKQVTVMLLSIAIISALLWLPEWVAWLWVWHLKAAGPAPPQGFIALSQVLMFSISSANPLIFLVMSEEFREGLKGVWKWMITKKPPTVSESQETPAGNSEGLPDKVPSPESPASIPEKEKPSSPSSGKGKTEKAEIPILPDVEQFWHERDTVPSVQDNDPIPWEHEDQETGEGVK
# MITF primary: blocks human microphthalmia-associated transcription factor; inhibition, % at 2.6 µM; AlphaScreen MITF homodimerization, bead proximity signal; AID 1259374; 650,000 tested, 0.91% active; O75030; in the data active means inhibition above about 50%;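 further: 0% = vehicle wells with protein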
# MITF inh conf: confirmation of human MITF inhibitors. shares compounds with MITF primary. AlphaScreen MITF homodimerization, biotin/His-MITF beads. inhibition, % at 2.6 µM. 4,700 tested, 16% active;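 active means inhibition above a cutoff derived from the DMSO control wells, cut at about 28% in these data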;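 further: 0% = MITF dimer wells with DMSO only; inhibitors lower the bead chemiluminescence by keeping MITF from dimerizing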
# AS interf DR: optically interferes with AlphaScreen signal in dose response; shares compounds with MITF primary; AlphaScreen optical interference counterscreen, cell-free; IC50, µM; 480 tested, 6% active; call rule not given here
# AlphaScreen intf2: counter-screen: compounds optically interfering with AlphaScreen; shares compounds with MITF primary; LysRS AlphaScreen counterscreen, signal interference, triplicate; inhibition, % at 2.6 µM; 4,700 tested, 7.6% active; AID 1259376;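 active means inhibition above a cutoff derived from the DMSO control wells, cut at about 30% in these data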
# * marks the source's active call; other numbers are inactive results; . = no result shown; ! = not active in a repeat.
SMILES,TEAD-YAP inh,FBW7 act,GPR151 activ,MITF primary,MITF inh conf,AlphaScreen intf2,others
O=C(Nc1ccc2nc3n(c(=O)c2c1)CCCCC3)c1cc([N+](=O)[O-])ccc1F,28.9,-0.1,0.9,0.0,.,.,
C[C@@H](O)[C@@H]1NC(=O)[C@H]2CN(C(=O)NC3CCCCC3)CCN2C1=O,1.1,-0.1,-1.1,80.3*,73.0*,-5.4,AS interf DR=>6.48
CC(NC(=O)Cc1ccccc1Cl)c1ccc(F)cc1 (stereo unspecified),-3.6,0.3,-1.4,57.8*,5.0,6.6,
O=C(N[C@H]1C[C@H]2C(=O)N[C@@H](COCc3ccccc3)C(=O)N2C1)c1cccnc1Oc1ccc(Cl)cc1,6.6,0.0,2.2,10.5,.,.,
CC(NC(=O)CN(C)C1CCN(C)CC1)c1ccccc1 (stereo unspecified),0.4,-0.3,1.8,59.3*,-5.6,-5.9,
Cc1ccc2c(CSc3nc(N)cc(N)n3)cc(=O)oc2c1,-10.3,-0.2,1.2,8.1,.,.,
COC(=O)c1cc(CNC(=O)c2ccoc2)cc(NC(=O)c2ccccc2Cl)c1,9.5,-0.1,0.2,8.0,.,.,
CCCN(CCC)S(=O)(=O)c1ccc(OCC)c2ccccc12,7.3,0.7,-0.2,65.0*,1.4,9.9,
CN1CCN(CCCOc2ccc(Cc3ccccc3)cc2)CC1,4.1,-0.2,0.1,-3.7,.,.,
C=CCc1ccccc1OCCOCCN1CCCCC1,2.5,0.3,-2.1,78.6*,10.8,24.9,
CCOc1ccc(NCC(=O)N/N=C/c2cc(OC)ccc2O)cc1,12.9,0.0,2.4,1.6,.,.,
CCOC(=O)CCCCC(=O)c1c(C)n(C(=O)c2ccco2)c(=O)n1C(=O)c1ccco1,-1.2,-0.5,-0.4,99.1*,101.7*,80.3*,
O=C(Nc1ccc2c(c1)OCO2)c1cc(C2CC2)on1,-46.6,0.2,1.3,-12.7,.,.,
O=C1c2ccc(-c3nc4ccccc4c(=O)o3)cc2C(=O)N1c1ncc([N+](=O)[O-])s1,1.1,0.2,0.7,55.6*,-9.7,-7.2,
CC(C)Oc1ccccc1OCCN(C)C,5.2,-0.3,0.4,75.3*,7.1,14.6,
Cc1nnc(SCC(=O)c2ccc(Cl)cc2Cl)s1,-39.5,0.0,-1.2,1.4,.,.,
COCCCNCCCCOc1ccc(OCc2ccccc2)cc1,-26.5,-0.1,0.4,52.9*,3.4,23.1,
O=C(COc1ccccc1Br)NCc1ccccc1,-16.8,0.2,2.1,-16.7,.,.,
O=C(CC(NCc1ccccn1)C(=O)O)Nc1cc(Cl)ccc1Cl (stereo unspecified),-5.9,-0.2,0.8,104.2*,75.4*,100.3*,
CC(=O)CC1=C(C(=O)O)N2C(=O)C(N)C2SC1 (stereo unspecified),10.9,0.1,-0.2,60.6*,29.7*,0.2,AS interf DR=>6.48
C/C=C\C1=C(C(=O)O)N2C(=O)C(NC(=O)C(N)c3ccc(O)cc3)C2SC1 (stereo unspecified),-10.2,0.3,-1.1,50.8*,28.4*,4.6,AS interf DR=>6.48
Cc1cc(C)c(CN2CCc3nnc(CCNC(=O)COc4ccccc4)n3CC2)cc1C,0.4,0.1,-0.7,0.3,.,.,
COc1ccc(C2/C(=C(/O)c3ccc(C)cc3)C(=O)C(=O)N2CC(C)O)cc1OC (stereo unspecified),5.2,0.0,-0.1,67.9*,8.3,-3.2,
CCC(C1=C(O)CC(C)(C)CC1=O)C1C(=O)CC(C)(C)CC1=O (stereo unspecified),8.0,-0.1,-0.6,52.6*,2.2,1.1,
Clc1cc(Br)ccc1OCCCCN1CCNCC1,13.6,0.1,0.4,55.6*,-13.1,3.4,
SMILES,TEAD-YAP inh,FBW7 act,GPR151 activ,MITF primary,MITF inh conf,AlphaScreen intf2,others
COc1ccccc1C(=O)N/N=C/c1cc([N+](=O)[O-])cc(OC)c1O,-20.6,1.0,-0.8,-10.0,.,.,
Cc1c(C(=O)N2CCN(c3ccc(-c4ccccn4)nn3)CC2)cnn1-c1ccccc1,-4.5,-1.3,1.0,75.0*,96.0*,100.6*,
Fc1ccc(N2CCN(Cc3ccc(Br)o3)CC2)cc1,0.0,0.1,1.7,50.6*,3.3,5.7,
CCOc1ccc(Nc2nc(-c3ccccc3)c(C(=O)Nc3cccc(OC)c3)s2)cc1,-12.2,0.1,-0.1,-5.5,.,.,
CC[n+]1c(C)sc2ccc(C)cc21,14.9,0.0,1.2,0.8,.,.,
Cc1ccc2c(c1)C(C)(c1ccccc1)CC(C)(C)N2C(=O)c1cccc([N+](=O)[O-])c1 (stereo unspecified),4.4,0.2,-0.5,7.9,.,.,
Cc1nc2c3c4c(sc3ncn2n1)CCCCC4,10.5,-0.3,1.4,5.5,.,.,
COc1ccc2c(c1)C[C@H](C(=O)Nc1ccc(-c3cn[nH]c3)cc1O[C@@H]1CCN(C)C1)CO2,-8.3,-0.4,1.0,-4.7,.,.,
CC(=O)N1CCc2cc(Br)cc(S(=O)(=O)N3CCCCC3)c21,-4.4,0.0,0.5,15.4,.,.,
COC(=O)c1c(NC(=O)CSc2nnc3cc(C)c4ccccc4n23)sc2c1CCC(C)C2 (stereo unspecified),-4.7,0.0,0.4,-0.1,.,.,
C/C(=C\CO)CC[C@H](C)CCC[C@H](C)CCCC(C)C,-24.0,-0.1,1.6,104.8*,-0.4,-2.9,
COC(=O)c1ccccc1NC(=O)/C(C#N)=C/c1cc(Cl)c(OC)c(OC)c1,6.6,0.1,0.8,53.3*,2.8,3.9,
Cc1nc2n(C)c3ccccc3n2c1C(=O)NN,54.1*,1.6,-0.4,95.4*,1.2,1.6,
Fc1ccccc1C1CCN(Cc2ccncc2)CC1,2.8,-0.2,-0.3,70.0*,4.8,12.3,
O=c1c2sccc2nc(SCc2cc(=O)n3cc(Cl)ccc3n2)n1CCc1ccccc1,9.2,0.2,-2.0,15.8,.,.,
CC(=O)Oc1ccc(/C=C2/N=C(c3cccc(Cl)c3Cl)OC2=O)cc1,-5.2,-0.1,0.4,0.7,.,.,
CN1CCN(c2ccc(-c3nc(NCc4ccccc4)c4ncn(-c5ccsc5)c4n3)cc2)CC1,3.5,-0.2,0.0,4.7,.,.,
CN=C(Nc1ccc(OC)cc1)c1ccccc1,1.1,0.0,-0.9,5.5,.,.,
CCOC(=O)C1(Cc2ccccc2Cl)CCN(C(=O)CCSC)CC1,-31.6,-0.1,-0.3,4.3,.,.,
C=C1c2cccc(O)c2C(O)=C2C(=O)[C@]3(O)C(O)=C(C(N)=O)C(=O)[C@@H](N(C)C)[C@@H]3[C@@H](O)[C@H]12,-7.3,-0.5,0.0,54.0*,40.8*!,6.2,AS interf DR=>6.48
O=[N+]([O-])c1cc(CN2CCCCC2)c2cccnc2c1O,0.4,-0.3,-0.5,112.0*,105.7*,100.3*,
COc1cc(/C=C2\N=C(c3ccc(Cl)c(Cl)c3)OC2=O)cc(Br)c1OC(C)=O,2.0,0.1,0.0,6.8,.,.,
FC(F)(F)c1ccc(CN2CCN(Cc3cccnc3)CC2)cc1,-13.4,-0.2,1.1,80.8*,-6.5,-6.5,
COc1ccc(CN2CCN(S(C)(=O)=O)CC2)cc1Br,9.8,0.0,-0.3,69.8*,4.6,16.2,
COc1ccc(-c2cn3cccnc3n2)cc1NS(=O)(=O)c1ccc(Cl)cc1,-5.7,0.0,0.5,-4.9,.,.,
CCCCC(CC)CNCC(O)COCc1ccc(OC)c(OC)c1 (stereo unspecified),4.2,0.2,-0.9,65.4*,21.4,26.9,
